Screens: PubChem, National Center for Advancing Translational Sciences (NCATS)
Most compounds without a hit are left out; they make up all but 21% or so of the library.
CHX counter = counter-screen for Shiga toxin inhibitors: cycloheximide protein synthesis inhibition; cell reporter, cycloheximide protein synthesis inhibition counterscreen; max response, %; 300,000 compounds, 12% hits; in the data active = max response mostly above about 13%, no sharp cut-off; inactive = mostly below about 14%; note: read at 38.3 µM for the half of the compounds with a filed dose; 0% is about no effect
Pf growth 48h = P. falciparum growth inhibition at 48 hours (one generation). P. falciparum luciferase growth in erythrocytes, 48 h. Potency, µM (top dose mostly 28.7 µM), for inactives: top-dose activity change, negative = inhibition, actives largely listed as inhibitors. 310,000 compounds, 5.9% hits. AID 504832; note: potency is the fitted concentration of half-maximal effect; % is set by controls: 0 for no effect and ±100 for the full control effect
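First compound was added to culture medium, then infected red cells at 0.1% parasitemia and 2% hematocrit (final). After incubation at 37 C under 5% CO2, luciferase detection reagent was dispensed and light output recorded.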
Shiga toxin inh = Shiga toxin inhibition | Vero cells, Shiga toxin protein synthesis inhibition reporter | inhibition, % at 38.7 µM | 290,000 compounds, 9.2% hits | AID 2315; in the data active = inhibition mostly above about 28%, no sharp cut-off; inactive = mostly below about 43%; note: 0% is about no effect
Pf growth 96h = inhibits malaria parasite growth, 96 h. Potency, µM (titrated, usually from 28.7 µM), for inactives: at the top dose activity change, negative = inhibition, most hits filed as inhibitors. 320,000 compounds, 6.9% hits. P. falciparum luciferase reporter growth, 96 h; note: potency is the fitted concentration of half-maximal effect; % is set by controls: 0 for no effect and ±100 for the full control effect
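Delayed-death screen, second-generation endpoint: infected erythrocytes, 2% hematocrit, 0.05% parasitemia final; 96 hours at 37 C, 5% CO2; luciferase detection reagent; luminescence decrease equals reduced growth.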
AMA1 RON2 block = inhibitors of Plasmodium falciparum AMA1-RON2 interaction | 360,000 compounds, 0.2% hits | Potency, µM (highest dose often 58.2 µM), for the others: top-dose activity change, negative = inhibition, usual class: inhibitors | AlphaScreen AMA1-biotinylated RON2 peptide binding;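 note: potency is the fitted concentration of half-maximal effect; 0% = vehicle wells and -100% = peptide control; nearly all actives have a fitted effect of over 45% in size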
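AMA1 (3D7) with his tag at 25 nM final met compounds first, then biotinylated RON2 peptide at 25 nM; detection used donor plus acceptor beads, 10 µg/mL apiece, read by AlphaScreen after 30 min at room temperature.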
HCV inhibitor = blocks hepatitis C virus | Huh7.5.1 HCVcc-Cre infection, luciferase reporter, 44 h | Potency, µM (top dose mostly 41.8 µM), inactives show at the highest dose activity change, negative = inhibition, usual class: inhibitors | 340,000 compounds, 3.4% hits; note: potency is the fitted concentration of half-maximal effect; % is set by controls: 0 for no effect and ±100 for the full control effect
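Compounds are dispensed onto cells plated 4 h earlier at 1,000 per well, with HCVcc-Cre virus (about 0.5 moi) added next. Following 44 h of culture, luminescent signal is measured for 15 sec after 15 min with substrate at room temperature.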
An asterisk follows results filed as active; ? = inconclusive; nt = not tested or not shown; + = active, no number; ! = not active in a repeat; [ ] = dose if it differs, or a comment. Unless noted, calls come from the whole dose curve; as a rule, active = well fitted curve in the direction sought with a large enough effect; inconclusive = small, poorly fitted or top-dose-only effect, or another doubt; inactive = no such curve, though single readings can be large; an effect the other way counts as inactive or inconclusive.

SMILES	CHX counter	Pf growth 48h	Shiga toxin inh	Pf growth 96h	AMA1 RON2 block	HCV inhibitor
COC(=O)C(Cc1ccccc1)NCC(=O)Nc1cccc(Cl)c1C (centres undefined)	-5.6	-1.2%	-5.1	-5.0%	22.1%	0.8%
CCCCN(Cc1ccccc1)C(=O)C1CCC(=O)N(CCc2ccccn2)C1 (centres undefined)	-2.5	-5.3%	-1.5	?	0.0%	16.5%
N#C/C(=C\c1ccncc1)c1nc2ccccc2[nH]1	31.7*	-12.2%	106.2*	-4.5%	92.0%	-12.4%
Cc1ccc(NC(=O)c2cnccn2)c(Br)c1	25.9*	53.5%	nt	?	10.9%	11.7%
CCOc1ccc(C(=O)NCC(=O)NNC(=O)CN(C)S(=O)(=O)c2ccc(Cl)cc2)cc1OCC	nt	nt	nt	nt	61.8%[11.6 µM]	24.5%
S=C(NCC1CCCO1)c1ccc(Br)cc1 (centres undefined)	2.8	8.3%	20.0	-6.0%	7.7%	-16.8%
COc1cc(NC(=O)c2cccnc2Sc2ccc(C)c(C)c2)cc(OC)c1OC	-5.6	?	-4.8	10.4µM*	9.4%[11.6 µM]	0.3%
O=C1CN(C(=O)CSc2nc(-c3ccc(Cl)cc3)cs2)c2ccccc2N1	-7.1	?	-14.7	?	-3.6%	14.1µM*
FCCCOc1ccc(-c2nccc(-c3ccccn3)n2)cc1	20.5*	0.8%[0.00184 µM]	34.6*	39.1%	18.5%	-18.4%
O=C(Nc1ccc2[nH]ncc2c1)c1ccccc1Br	17.8*	36.2%	21.6	?	-23.7%	-20.4%
O=C(c1cc(COc2ccc(F)cc2Cl)on1)N1CCCCC1c1cccnc1 (centres undefined)	25.0*	?	37.8*	?	1.1%	?
O=C(Cn1nc(CNc2ccc(Br)cc2)[n+]2c1CCCCC2)c1ccc([N+](=O)[O-])cc1	6.5	2.08µM*	1.3	?	-0.8%	-5.8%
CC1CCc2nc(/C(C#N)=C/c3ccncc3)sc2C1 (centres undefined)	38.2*	?	96.3*	0.0%	-7.8%	3.6%
Cc1ccc(CN(C(=O)Cn2nnc3ccccc32)C(C(=O)NCc2ccco2)c2cccs2)cc1 (centres undefined)	18.8*	?	57.4*	5.3%	-15.7%	?
O=C(O)C1CCCCC1C(=O)N1CC=C(c2ccccc2)CC1 (centres undefined)	27.4*	-21.3%	53.4*	-9.2%	-0.3%	-10.2%
OCc1cc(C(O)CNCCCCCCOCCCCc2ccccc2)ccc1O (centres undefined)	0.5	13.1µM*	1.5	12µM*	5.3%	8.91µM*
COc1ccccc1C/C(N)=N/OC(=O)c1ccco1	19.3*	78.5%	55.9*	40.5%	0.0%	-24.5%
Cc1ccc(/C=C2/C(=O)C3(C)CCC2C3(C)C)cc1 (centres undefined)	nt	-8.9%	nt	20.7%	nt	nt
CCC(=O)Nc1cccc(C2=NOC3(C2)C[C@@H](C(N)=O)N(C(=O)COc2ccc(Cl)cc2)C3)c1 (some centres undefined)	-5.2	?	-7.2	24.1%	-5.3%	?
C=CCNC(=O)/C(=C\C=C\c1ccccc1)NC(=O)c1ccc(OCCCC)cc1	0.3	34.6%	15.1	88.2%	-7.6%	-12.2%
COCCCNC(=O)N1c2ccccc2Sc2ccccc21	2.7	0.0%	25.3	10.3%	5.0%	13.5%
COc1ccc(-n2cc(-c3ccccc3)[nH]c2=S)cc1	11.8	27.6%	12.7	?	11.1%	11.7%
CCNC(=O)C1CCCN(C(=O)c2ccc(OC)c(OC)c2)CC1 (centres undefined)	nt	nt	nt	nt	3.8%	nt
CCc1c(C)sc2nc3c(C(=O)N4CCOCC4)cc(C(=O)c4cc(F)ccc4O)cn3c(=O)c12	4.5	?	11.9	2.08µM*	-12.0%	?
C[C@@H]1CCCCO[C@@H](CN(C)S(=O)(=O)c2cn(C)cn2)[C@@H](C)CN([C@H](C)CO)C(=O)c2cc(N(C)C)ccc2O1	nt	nt	nt	nt	1.0%	nt
SMILES	CHX counter	Pf growth 48h	Shiga toxin inh	Pf growth 96h	AMA1 RON2 block	HCV inhibitor
O=C(c1cc(COc2ccc(F)cc2Cl)on1)N1CCC(OCc2cccnc2)CC1	-0.8	?	18.8	107.8%	-6.2%	-11.9%
CC(C)CC(=O)n1sc(NC(=O)c2ccccc2)nc1=O	2.0	-0.1%	-16.0	4.3%	-9.7%	-6.1%
C[C@H](CO)N1C[C@H](C)[C@@H](CN(C)Cc2ccc(-c3ccccc3)cc2)Oc2c(NC(=O)Nc3ccc4c(c3)OCO4)cccc2C1=O	nt	nt	nt	nt	-22.4%	?
COc1ccc(C(=O)NNC(=O)c2ccc(S(=O)(=O)N3CCCCC3)cc2)cc1	-1.2	-7.0%	-10.9	-20.6%	7.9%	-3.2%
CC(C)N(C(=O)COC(=O)c1ccccc1C(=O)c1ccc(Cl)c([N+](=O)[O-])c1)C(C)C	1.6	12.1%	-2.7	-5.8%	-11.4%	?
CCCc1cc(=O)oc2cc(OC(=O)CN3C(=O)NC4(CCCC4)C3=O)ccc12	nt	-14.4%	nt	?	-12.9%	?
Fc1cccc(Cn2cc(C(=S)N3CCCCC3)c3ccccc32)c1	1.1	11.7µM*	0.9	?	?	-8.1%
CC(=O)Nc1ccc(-c2ccc(NC(C)=O)cc2)cc1	32.6*	1.9%	60.0*	5.9%	-7.2%	7.8%
CCNC(=O)NC(=O)COC(=O)C1CSC2(C)CCC(=O)N12 (centres undefined)	3.1	?	-2.7	?	1.4%	3.9%
CC1=CC(=O)C(Sc2ccc(C)cc2)=CC1=O	nt	nt	nt	nt	12.6µM*	nt
COc1ccc(N(CC(=O)N2CCc3ccccc32)S(=O)(=O)c2c(C)nn(C)c2C)cc1	-5.3	nt	-6.1	8.28µM*	-9.4%	-11.5%
Cc1ccnn1CC(=O)N/N=C/c1ccc([N+](=O)[O-])s1	0.5	?	-3.3	7.38µM*	-6.5%	?
O=C(COC(=O)c1c2c(nc3ccccc13)CCCCC2)c1ccc(Cl)s1	8.7	-25.6%	78.5*	?	-31.4%	10µM*
N#C/C(=C\c1c(N2CCN(c3ccccc3)CC2)nc2ccccn2c1=O)C(N)=O	28.1*	19.4%	50.3*	?	1.0%	-2.4%
COc1cc(C(=O)Nc2cccc(-n3cnnn3)c2)cc(OC)c1OC	-2.8	0.8%	-9.8	0.4%	12.8%	?
CC(O)(c1ccc(F)c(F)c1)c1nc(-c2ccncc2)cs1 (centres undefined)	nt	nt	nt	nt	11.3%	nt
COCCCC1CCN(Cc2nc(-c3ccccc3)no2)CC1	22.7*	39.0%	75.9*	0.5%	24.8%	-5.0%
Cn1c(=O)oc2cc(S(=O)(=O)NCCC(=O)N3CCN(c4ccccc4F)CC3)ccc21	3.7	?	-10.9	31.8%	7.2%	10.1%
CC(=O)Nc1ccc(S(=O)(=O)NC(C(=O)O)C(C)O)cc1 (centres undefined)	-1.9	-3.0%	-10.8	47.9%	-14.2%	6.6%
CC(C)CCNC(=O)c1ccccc1NC(=O)C1=CSCCO1	-0.6	3.4%	26.9	0.6%	6.7%	-2.1%
O=C(N/N=C/c1ccccc1Cl)c1cccc(F)c1	77.8*	123.3%	96.7*	74.1%	12.1%	13.9%
Cc1ccc(S(=O)(=O)N2CCN(c3ccnc4cc(Cl)ccc34)CC2)cc1	-1.0	10.4µM*	-0.5	?	-14.2%	?
COC(=O)c1nc2ccc(C)cn2c1F	19.5*	nt	36.3	-15.3%	3.9%	29.4%
COc1ccc(N=C2S/C(=C\c3cc(C)n(C)c3C)C(=O)N2C)cc1	-1.0	?	-12.8	9.28µM*	-18.0%	11.2µM*
